# The list is not random: actives were taken first. Their share in the collection is about 5.2%.
# VDR inhibitor – inhibitors of human vitamin D receptor | AID 504847 | VDR-SRC2-3 peptide fluorescence polarization, 2 h | Potency, µM, for the others: max response, negative = inhibition, most hits filed as inhibitors | 400,000 compounds, 0.93% hits | P11473; further: potency means the concentration at half of the fitted maximal effect; on the % scale 0 is the no-effect control and ±100 the full control effect
# Target sequence (P11473 whole entry, looked up): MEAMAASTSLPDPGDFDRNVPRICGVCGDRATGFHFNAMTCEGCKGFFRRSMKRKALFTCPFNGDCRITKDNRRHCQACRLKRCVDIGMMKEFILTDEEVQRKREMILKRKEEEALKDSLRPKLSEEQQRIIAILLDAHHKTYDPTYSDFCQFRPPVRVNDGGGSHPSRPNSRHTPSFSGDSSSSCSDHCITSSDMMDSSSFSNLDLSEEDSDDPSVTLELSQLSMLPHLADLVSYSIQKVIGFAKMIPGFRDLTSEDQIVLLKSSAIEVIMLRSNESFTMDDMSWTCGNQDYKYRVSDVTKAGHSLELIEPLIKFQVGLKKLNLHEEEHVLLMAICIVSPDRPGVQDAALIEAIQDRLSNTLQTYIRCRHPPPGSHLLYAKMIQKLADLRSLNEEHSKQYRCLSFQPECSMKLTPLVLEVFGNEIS
#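 Compounds are added to VDR with labelled SRC2-3 coactivator peptide and held 2 h at room temperature. Inhibition of the VDR–peptide interaction is then read as a change in fluorescence polarization.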
# TrxR1 substrate – is turned over as a substrate by rat TrxR1 | AID 588456 | purified TrxR1 substrate turnover, NADPH consumption readout | O89049 | 390,000 compounds, 0.01% hits | Potency, µM (series often up to 114 µM), inactives show at the top dose activity change, negative = substrate turnover; further: potency means the concentration at half of the fitted maximal effect; on the % scale 0 is the no-effect control and ±100 the full control effect; nearly all actives have a fitted effect of over 50% in size
#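 Rat TrxR1, dispensed at 90 nM, was prereduced with 400 uM NADPH (final) for 5 min at ~22 deg C, then incubated with compound 15 min before 400 uM selenite. A first-read NADPH fluorescence drop versus no-compound background flagged substrates.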
# rTrxR1 inhibitor – blocks rat thioredoxin reductase 1; O89049; recombinant rTrxR1, NADPH fluorescence consumption, selenite substrate; Potency, µM (titrated, usually from 114 µM), for inactives: at the top dose activity change, negative = inhibition, actives largely listed as inhibitors; 390,000 compounds, 1% hits; AID 588453; further: potency means the concentration at half of the fitted maximal effect; on the % scale 0 is the no-effect control and ±100 the full control effect; nearly all actives have a fitted effect of over 65% in size
#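 Rat TrxR1 (90 nM in the dispensed reagent) was pre-reduced with 400 uM NADPH for 5 min at room temperature, then incubated with compound for 15 min. After 400 uM selenite was added, NADPH fluorescence (Ex 340/Em 450 nm) was followed for 8 min.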
# PLK1 PBD block – PLK1 (human) polo-box domain binding inhibition; 360,000 compounds, 2.8% hits; Potency, µM, inactives show max response, negative = inhibition, actives largely listed as inhibitors; AID 720504; Plk1 PBD binding of FITC phosphopeptide, fluorescence polarization; further: potency means the concentration at half of the fitted maximal effect; series mostly up to about 57 µM; on the % scale 0 is the no-effect control and ±100 the full control effect; nearly all actives have a fitted effect of over 65% in size
# Sfp PPTase inh – Sfp phosphopantetheinyl transferase inhibition; Q9F4F7; 310,000 compounds, 3.5% hits; Biochemical Sfp PPTase activity, qHTS; Potency, µM, without a hit: largest response in the series, negative = inhibition, hits mostly inhibitors;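 further: the enzyme is Sfp with the accession as filed and its product quenches rhodamine fluorescence; potency means the concentration at half of the fitted maximal effect; 0% = enzyme reaction without inhibitor and -100% = no enzyme wells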
#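 With Hepes-Na pH 7.6 buffer containing 10 mM MgCl2, Sfp (15 nM) modified BHQ-2-YbbR (12.5 uM) using rhodamine-CoA (5 uM). Two reads 30 minutes apart at 525/598 nm yielded each well's rate.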
# IDH1 R132H inh – inhibitors of human mutant IDH1 R132H | O75874 | IDH1-R132H enzyme, NADPH consumption, diaphorase/resazurin fluorescence | Potency, µM (top dose mostly 76.6 µM), inactives show at the top dose activity change, negative = inhibition, hits mostly inhibitors | 390,000 compounds, 0.093% hits | AID 602179; further: potency means the concentration at half of the fitted maximal effect; on the % scale 0 is the no-effect control and ±100 the full control effect; nearly all actives have a fitted effect of over 65% in size
#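 IDH1-R132H (0.5 ug/mL dispensed) in pH 7.5 Tris buffer was preincubated 30 min with compound, then given a substrate mix of 0.016 mM NADPH and 2 mM alpha-KG for 80 min at room temperature; remaining NADPH was read by diaphorase/resazurin fluorescence.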
# IDH1 autofl – counter-screen for mutant IDH1 inhibitors: fluorescence interference; shares compounds with IDH1 R132H inh; Resorufin detection reagent fluorescence interference, cell-free; inhibition of signal, % at 51.2 µM; 750 tested, under 10 active;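 further: 0% = wells with normal resorufin and full inhibition = wells lacking resorufin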
# IDH1 WT – inhibits human wild-type IDH1, mutant selectivity check; shares compounds with IDH1 R132H inh; WT IDH1 enzyme, NADPH diaphorase/resazurin fluorescence; Potency, µM (top dose mostly 115 µM), inactives show at the top dose activity change, negative = inhibition, most hits filed as inhibitors; 750 compounds, 9% hits;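 further: potency means the concentration at half of the fitted maximal effect; 0% = full WT IDH1 enzyme control and full inhibition = no enzyme wells; nearly all actives have a fitted effect of over 55% in size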
# IDH1 R132H conf – inhibits human mutant IDH1 enzyme in cherrypick confirmation; 750 compounds, 83% hits; Potency, µM (titrated, usually from 76.6 µM), for inactives: at the top dose activity change, negative = inhibition, actives largely listed as inhibitors; shares compounds with IDH1 R132H inh; IDH1 R132H enzyme, NADPH diaphorase/resazurin fluorescence; further: potency means the concentration at half of the fitted maximal effect; nearly all actives have a fitted effect of over 50% in size
# * hit, by the source's call; ? = inconclusive; · = not tested or not shown; [ ] = another dose, or the depositor's remark. The call rests on the fitted dose curve; in most records, active means well fitted curve in the direction sought with a large enough effect; inconclusive means small, poorly fitted or top-dose-only effect, or another doubt; inactive means no such curve, though single readings can be large; an effect the other way counts as inactive or inconclusive.
SMILES,VDR inhibitor,TrxR1 substrate,rTrxR1 inhibitor,PLK1 PBD block,Sfp PPTase inh,IDH1 R132H inh,IDH1 autofl,IDH1 WT,IDH1 R132H conf
O=C(CSc1ncn[nH]1)c1ccc2c(c1)OCCO2,?,-2%,-18%,?,?,0%,·,·,·
COc1cccc(Cn2c(=O)n(-c3cccc(Cl)c3)c(=O)c3c4c(sc32)CN(C(C)=O)CC4)c1,-2%,-1%,-6%,·,·,?,0,14µM*,14µM*
COc1ccc(S(=O)(=O)N=Nc2c(O)[nH]c3ccccc23)cc1,-7%,-8%,-17%,-14%,-13%,52µM*,-1,143%,?
Cc1sc(NC(=O)c2ccco2)c(C(c2cccnc2)N2CCC(C)CC2)c1C (stereo not drawn),4%,12%,?,-5%,-17%,?,-5,1%,?
CCn1cc(C(=O)NCc2ccco2)c(=O)c2cc(S(=O)(=O)N3CC(C)CC(C)C3)ccc21 (stereo not drawn),4%,5%,4%,-2%,-17%,5.2µM*,0,6%,2.5µM*
CCOC(=O)N1CCC2(CC1)C(C#N)=C(N)Oc1n[nH]c(CSc3ccc(C)cc3)c12,-13%,-9%,-17%,-8%,-2%,?,4,0%,28µM*
O=C(Nc1nccs1)c1cccc(NC(=O)C(F)(F)F)c1,9%,1%,12%,-4%,2%,3%,·,·,·
COc1ccc(N(C(=O)Cc2cccs2)C(C(=O)NC2CCCCC2)c2cccn2C)cc1 (stereo not drawn),-1%,-1%,4%,2%,20%,?,-3,15%,40µM*
O=c1c2cc(N3CCOCC3)ccc2[nH]c(=S)n1CCN1CCCC1,12%,-3%,-15%,-7%,-9%,2%,·,·,·
Cc1nn(-c2ccccc2)c2nc(-c3cccs3)cc(C(=O)NN)c12,-5%,2%,12%,4%,14%,52µM*,-5,2%,-5%
N#Cc1ccccc1Cn1cc(/C=C/[N+](=O)[O-])c2ccccc21,32µM*,0%[57.1 µM],?,?,-28%,28µM*,5,?,20µM*
Cn1c2ccccc2c(=O)c2c(=O)n(-c3ccccc3)c(C3CCCCC3)nc21,-7%,-2%,6%,-2%,?,12µM*,-2,25µM*,4.5µM*
Cc1ccc(C2=Nc3ccc(Br)cc3C(c3ccncc3)=NN2)cc1,-6%,-1%[57.1 µM],15%[57.1 µM],1%,8%,15µM*,8,4%,22µM*
CCCCOc1ccc(-c2nn(-c3ccccc3)cc2C2NC(=O)NC(C)=C2C(=O)OCC)cc1 (stereo not drawn),-26%,-3%,19%,·,·,-5%,·,·,·
N#C/C(=C\c1ccccc1OCc1ccc(C(=O)O)cc1)C(=O)Nc1ccc(O)cc1,?,-2%,-17%[57.1 µM],?,-13%,?,0,-26%,40µM*
Cc1nc2ccc(NC(=O)Nc3ccnc4cccnc34)cc2o1,6%,·,·,·,-8%,·,·,·,·
Cc1ccc(S(=O)(=O)N=Nc2c(O)[nH]c3ccccc23)cc1C,-19%,-6%[57.1 µM],-17%[57.1 µM],-12%,-1%,46µM*,1,217%,45µM*
COc1ccc(C2=Nn3c(nnc3-c3cccc(OC)c3OC)SC2)cc1,·,·,·,·,3%,·,·,·,·
